Source: PubChem BioAssay (Tox21)
Inconclusive results are not listed. Calls of active or inactive are those of the source. Unless noted, the call rests on the fitted dose curve.

How the values were obtained:
[1] = qHTS assay to identify small molecule agonists of the peroxisome proliferator-activated receptor delta (PPARd) signaling pathway - cell viability counter screen (AID 743211; active means well fitted curve in the direction sought with a large enough effect in the repeat runs; an effect the other way counts as inactive or inconclusive; further: nearly all actives have a fitted effect of over 55% in size)
Summary of the method: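 PPARd-bla HEK293H cells (UAS-beta-lactamase reporter) were treated with compounds for 17 h at 37 C. Viability was then read in the same wells by CellTiter-Glo luminescence after 30 min at room temperature.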

[2] = biological target: Peroxisome proliferator-activated receptor delta (Homo sapiens) (UniProt Q03181); assay: qHTS assay to identify small molecule agonists of the peroxisome proliferator-activated receptor delta (PPARd) signaling pathway (AID 743212)
Summary of the method: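 Read-out: beta-lactamase FRET fluorescence after 2 h room-temperature incubation with LiveBLAzer B/G substrate. Cells were HEK293H carrying a UAS-bla reporter for PPARd, treated at 37 C with DMSO-dissolved compounds.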

[3] = biological target: Bile acid receptor (Homo sapiens) (UniProt Q96RI1); assay: qHTS assay to identify small molecule antagonists of the farnesoid-X-receptor (FXR) signaling pathway (AID 743217; active means well fitted inhibition curve with a large enough effect in the signal ratio in the repeat runs, not every such curve was filed as active; the % refers to the signal ratio)
Summary of the method: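 Read-out: beta-lactamase FRET fluorescence (LiveBLAzer B/G substrate, 2 h, room temperature) in GeneBLAzer FXR-UAS-bla HEK 293T cells. Compounds were co-dosed with 50 uM chenodeoxycholic acid (final) and incubated 16 h at 37 °C.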

[4] = qHTS assay to identify small molecule agonists of the farnesoid-X-receptor (FXR) signaling pathway - cell viability counter screen (AID 743218; active means well fitted curve in the direction sought with a large enough effect in the repeat runs; an effect the other way counts as inactive or inconclusive; further: nearly all actives have a fitted effect of over 45% in size)
Summary of the method: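 Luminescence from CellTiter-Glo, read after 30 min at RT, reports viability of GeneBLAzer FXR-UAS-bla HEK 293T cells treated 16 h with compounds in the wells used for the beta-lactamase reporter.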

[5] = biological target: Bile acid receptor (Homo sapiens) (UniProt Q96RI1); assay: qHTS assay to identify small molecule agonists of the farnesoid-X-receptor (FXR) signaling pathway (AID 743220; active means well fitted activation curve with a large enough effect in the signal ratio in the repeat runs, not every such curve was filed as active; the % refers to the signal ratio)
Summary of the method: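 FXR-UAS-bla HEK 293T cells carrying a UAS-driven beta-lactamase reporter were plated for 5 h at 37C/5% CO2, then exposed to DMSO-dissolved Tox21 10K compounds for 16 h at 37C. A LiveBLAzer B/G FRET substrate was loaded for 2 h at room temperature before fluorescence reading.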

[6] = qHTS assay to identify small molecule antagonists of the farnesoid-X-receptor (FXR) signaling pathway - cell viability counter screen (AID 743221; active means well fitted cell-killing curve with a large enough effect in the repeat runs, not every such curve was filed as active; further: nearly all actives have a fitted effect of over 50% in size)
Summary of the method: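 FXR-UAS-bla HEK 293T cells were treated with test compounds plus chenodeoxycholic acid (50 uM final) for 16 h at 37 C. Cell viability in the same wells was then read as CellTiter-Glo luminescence after 30 min at room temperature.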

[7] = biological target: Vitamin D3 receptor (Homo sapiens) (UniProt P11473); assay: qHTS assay to identify small molecule agonists of the vitamin D receptor (VDR) signaling pathway (AID 743222)
Summary of the method: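 Beta-lactamase reporter readout (LiveBLAzer B/G FRET, 2 h RT) in VDR-bla cells after 16 h compound treatment at 37C, 5% CO2; cells pre-incubated 4 h before pin transfer of DMSO solutions.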

[8] = biological target: Vitamin D3 receptor (Homo sapiens) (UniProt P11473); assay: qHTS assay to identify small molecule antagonists of the vitamin D receptor (VDR) signaling pathway (AID 743223; active means well fitted inhibition curve with a large enough effect in the signal ratio in the repeat runs, not every such curve was filed as active; the % refers to the signal ratio)
Summary of the method: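 VDR-bla cells were plated, incubated 4 h at 37C, then given compound and 1alpha,25-dihydroxyvitamin D3 (3 nM final). After 16 h at 37C, LiveBLAzer B/G FRET substrate was added for 2 h at room temperature and fluorescence read.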

[9] = qHTS assay to identify small molecule agonists of the vitamin D receptor (VDR) signaling pathway - cell viability counter screen (AID 743224; active means well fitted curve in the direction sought with a large enough effect in the repeat runs; an effect the other way counts as inactive or inconclusive; further: series mostly up to about 63 µM; nearly all actives have a fitted effect of over 50% in size)
Summary of the method: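 Cytotoxicity counter screen: VDR-bla cells, 16 h compound exposure at 37C, 5% CO2; CellTiter-Glo luminescence, 30 min RT, same wells as bla read.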

[10] = qHTS assay to identify small molecule antagonists of the vitamin D receptor (VDR) signaling pathway - cell viability counter screen (AID 743225; active means well fitted curve in the direction sought with a large enough effect in the repeat runs; an effect the other way counts as inactive or inconclusive; further: nearly all actives have a fitted effect of over 50% in size)
Summary of the method: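 VDR-bla HEK 293T cells, 4 h pre-incubation at 37C, then compound plus 1-alpha,25-dihydroxyvitamin D3 (3 nM final) for 16 h. After the beta-lactamase FRET read, CellTiter-Glo was added to the same wells; luminescence after 30 min at room temperature.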

[11] = qHTS assay to identify small molecule agonists of the NFkB signaling pathway - cell viability counter screen (AID 1159515); further: series mostly up to about 61 µM; nearly all actives have a fitted effect of over 55% in size
Summary of the method: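 ME-180 NFkB-bla cells, 2,000/well; overnight attach; compound 5 hr, 37 C/5% CO2; LiveBLAzer substrate 1.5 hr RT; then CellTiter-Glo in same wells, 30 min RT, luminescence read.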

[12] = qHTS assay to identify small molecule agonists of the endoplasmic reticulum stress response signaling pathway (AID 1159516; active means well fitted activation curve with a large enough effect in the signal ratio in the repeat runs, not every such curve was filed as active; the % refers to the signal ratio)
Summary of the method: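 HeLa ESRE-bla reporter line; cpd 5 h, 37 C/5% CO2; LiveBLAzer B/G FRET substrate 2 h RT; ex 405, em 460/530 nm.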

[13] = qHTS assay to identify small molecule agonists of the endoplasmic reticulum stress response signaling pathway - cell viability counter screen (AID 1159517);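 further: HeLa cells carrying an ER stress response element beta-lactamase reporter; series mostly up to about 61 µM; nearly all actives have a fitted effect of over 50% in size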
Summary of the method: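 Steps: seed 1,500 ESRE-bla HeLa cells per well; incubate overnight at 37 C, 5% CO2; add compounds in DMSO for 5 hr; run FRET substrate 2 hr RT; add CellTiter-Glo, wait 30 min, read luminescence.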

[14] = qHTS assay to identify small molecule antagonists of the retinoid-related orphan receptor gamma (ROR-gamma) signaling pathway - cell viability counter screen (AID 1159520; active means well fitted curve in the direction sought with a large enough effect in the repeat runs; an effect the other way counts as inactive or inconclusive; further: nearly all actives have a fitted effect of over 50% in size)
Summary of the method: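 Tet-on ROR gamma CHO cells were given compounds for 2 hr, then doxycycline hyclate at 1 uM final, and incubated 16 hr at 37 C. Viability was measured as ATP content by CellTiter-Glo luminescence.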

[15] = biological target: Nuclear receptor ROR-gamma (Homo sapiens) (UniProt P51449); assay: qHTS assay to identify small molecule antagonists of the retinoid-related orphan receptor gamma (ROR-gamma) signaling pathway (AID 1159521; active means well fitted curve in the direction sought with a large enough effect in the repeat runs; an effect the other way counts as inactive or inconclusive)
Summary of the method: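 Tet-on RORγ CHO cells carrying a ROR response element–luciferase reporter were pretreated with compounds for 2 h, then induced with 1 uM (final) doxycycline hyclate for 16 h at 37 C. Antagonism was read as decreased ONE-Glo luminescence.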

[16] = qHTS assay to identify small molecule agonists of the AP-1 signaling pathway (AID 1159526)
[17] = biological target: Retinoic acid receptor RXR-alpha (Homo sapiens) (UniProt P19793); assay: qHTS assay to identify small molecule agonists of the RXR signaling pathway (AID 1159527); further: nearly all actives have a fitted effect of over 35% in size
Summary of the method: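 GeneBLAzer RXR-alpha-UAS-bla HEK 293T cells in medium with 2% charcoal-stripped FBS, pre-incubated 5 hr at 37 C, then exposed to compounds 16 hr. Beta-lactamase reporter read by FRET substrate, 2 hr room temperature, 460/530 nm emission.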

[18] = qHTS assay to identify small molecule antagonists of the peroxisome proliferator-activated receptor delta (PPARd) signaling pathway - cell viability counter screen (AID 743213; active means well fitted curve in the direction sought with a large enough effect in the repeat runs; an effect the other way counts as inactive or inconclusive; further: nearly all actives have a fitted effect of over 50% in size)
Summary of the method: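 Luminescence from CellTiter-Glo, added after the bla read and incubated 30 min at room temperature, gives viability of HEK293H PPARd-bla cells exposed to compounds for 17 h at 37 C with 300 nM L165041.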

[19] = biological target: Peroxisome proliferator-activated receptor delta (Homo sapiens) (UniProt Q03181); assay: qHTS assay to identify small molecule antagonists of the peroxisome proliferator-activated receptor delta (PPARd) signaling pathway (AID 743215; active means well fitted inhibition curve with a large enough effect in the signal ratio in the repeat runs, not every such curve was filed as active; the % refers to the signal ratio;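 further: cells stimulated with agonist L165041 at 300 nM final during compound exposure; series mostly up to about 62 µM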)
Summary of the method: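 HEK293H GeneBLAzer PPARd UAS-bla reporter cells; cpd + L165041 300 nM final, 17 h 37 C; LiveBLAzer B/G FRET substrate 2 h RT; fluorescence intensity read-out. Antagonist mode.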

[20] = qHTS assay to identify small molecule agonists of the AP-1 signaling pathway - cell viability counter screen (AID 1159525); further: nearly all actives have a fitted effect of over 55% in size
Summary of the method: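 Same-well cytotoxicity counter screen of the Tox21 10K library in ME-180 cells. The readout is ATP-dependent luminescence after 5 h compound treatment. Data are normalised to DMSO and tetra n-octyl ammonium bromide controls.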

Measured: Potency

Chain of Peroxisome proliferator-activated receptor delta (Homo sapiens) (Q03181 whole entry, looked up): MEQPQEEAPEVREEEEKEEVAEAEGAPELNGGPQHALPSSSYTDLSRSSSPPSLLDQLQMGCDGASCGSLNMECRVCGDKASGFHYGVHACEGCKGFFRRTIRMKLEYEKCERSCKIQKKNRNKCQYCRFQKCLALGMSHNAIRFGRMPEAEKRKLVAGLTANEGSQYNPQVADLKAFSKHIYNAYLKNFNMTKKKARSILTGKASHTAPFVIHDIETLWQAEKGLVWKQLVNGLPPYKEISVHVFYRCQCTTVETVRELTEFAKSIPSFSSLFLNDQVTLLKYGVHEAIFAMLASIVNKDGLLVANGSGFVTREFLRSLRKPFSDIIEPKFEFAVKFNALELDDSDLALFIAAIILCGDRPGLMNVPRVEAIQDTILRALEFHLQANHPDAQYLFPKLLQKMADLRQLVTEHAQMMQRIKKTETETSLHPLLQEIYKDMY
Chain of Bile acid receptor (Homo sapiens) (Q96RI1 whole entry, looked up): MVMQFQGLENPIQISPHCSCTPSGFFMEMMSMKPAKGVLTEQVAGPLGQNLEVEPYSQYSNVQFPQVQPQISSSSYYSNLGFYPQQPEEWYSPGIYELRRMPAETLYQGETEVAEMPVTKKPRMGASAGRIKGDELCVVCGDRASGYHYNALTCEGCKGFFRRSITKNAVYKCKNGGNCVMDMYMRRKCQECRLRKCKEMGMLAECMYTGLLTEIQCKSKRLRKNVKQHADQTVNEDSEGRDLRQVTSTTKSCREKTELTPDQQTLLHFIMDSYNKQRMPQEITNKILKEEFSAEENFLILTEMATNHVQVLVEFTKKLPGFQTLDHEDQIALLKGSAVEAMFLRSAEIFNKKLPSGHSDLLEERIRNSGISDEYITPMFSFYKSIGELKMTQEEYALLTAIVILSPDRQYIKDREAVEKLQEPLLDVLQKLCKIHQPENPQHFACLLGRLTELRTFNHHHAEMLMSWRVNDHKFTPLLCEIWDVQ
Chain of Vitamin D3 receptor (Homo sapiens) (P11473 whole entry, looked up): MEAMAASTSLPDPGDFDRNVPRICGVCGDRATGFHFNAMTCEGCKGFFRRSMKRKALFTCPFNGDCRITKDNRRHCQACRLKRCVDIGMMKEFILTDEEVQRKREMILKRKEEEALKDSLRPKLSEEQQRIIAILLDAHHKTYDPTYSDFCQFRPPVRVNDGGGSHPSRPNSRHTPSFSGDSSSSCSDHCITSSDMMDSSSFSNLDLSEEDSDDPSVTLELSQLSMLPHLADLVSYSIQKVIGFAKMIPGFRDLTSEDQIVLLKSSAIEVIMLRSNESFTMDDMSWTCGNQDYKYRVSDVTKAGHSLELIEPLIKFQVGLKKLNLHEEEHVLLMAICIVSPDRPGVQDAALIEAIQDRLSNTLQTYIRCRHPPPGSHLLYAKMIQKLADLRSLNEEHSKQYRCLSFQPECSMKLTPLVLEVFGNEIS
Chain of Retinoic acid receptor RXR-alpha (Homo sapiens) (P19793 whole entry, looked up): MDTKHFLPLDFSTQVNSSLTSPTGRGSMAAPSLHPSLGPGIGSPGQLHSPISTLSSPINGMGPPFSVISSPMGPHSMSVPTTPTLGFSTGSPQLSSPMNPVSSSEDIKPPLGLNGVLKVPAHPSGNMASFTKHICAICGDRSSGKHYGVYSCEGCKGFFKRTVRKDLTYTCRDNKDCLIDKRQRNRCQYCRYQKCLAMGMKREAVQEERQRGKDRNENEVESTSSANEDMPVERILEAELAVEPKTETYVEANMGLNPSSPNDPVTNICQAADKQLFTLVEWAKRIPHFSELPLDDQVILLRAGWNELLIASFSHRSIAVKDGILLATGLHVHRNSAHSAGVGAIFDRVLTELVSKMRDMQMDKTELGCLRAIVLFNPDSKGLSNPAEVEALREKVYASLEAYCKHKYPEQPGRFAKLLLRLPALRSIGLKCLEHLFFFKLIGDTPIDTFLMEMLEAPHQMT

O=C(O)C(Cl)(Cl)Br
not listed: [18] | [19] | [20]
inactive: all other assays above

O=C(NC(=O)c1cc(F)c(F)cc1Cl)Nc1cc(F)ccc1N1CCC(C(=O)O)CC1
not listed: [1] | [3] | [5] | [10] | [17]
inactive: all other assays above

CCOC(=O)c1cn2nc(OP(=S)(OCC)OCC)cc2nc1C
not listed: [1] | [3] | [7] | [8] | [17]
inactive: all other assays above

N#CC(C#N)=C(C#N)C#N
not listed: [1] | [3] | [5] | [6] | [10] | [18] | [19]
inactive: all other assays above

c1ccc2sc(SNC3CCCCC3)nc2c1
not listed: [16] | [17]
inactive: all other assays above

COc1ccc(C(=O)c2c(C)n(CCN3CCOCC3)c3ccccc23)cc1
not listed: [3] | [4] | [6] | [7] | [8] | [10] | [17] | [19]
inactive: all other assays above

CC(=O)NNc1ccccc1
inactive: [3] | [5] | [7] | [8] | [11] | [12] | [13] | [14] | [15] | [20] | [16]

CCCCCCCCP(=O)(O)O
not listed: [1] | [3] | [4] | [5]
inactive: all other assays above

CCNC(=O)NC(=O)/C(C#N)=N/OC
not listed: [8] | [17]
inactive: all other assays above
